# Measurements published in ChEMBL document CHEMBL3988442, “University of Dundee, Small-Polar-MMV Screening Library” (2021).
# The campaign covered roughly 69,000 compounds. About 1,000 (1.4%) showed an effect of 50% or more. This is one part of a sample in which strong results are shown more often than they occur.
# Test system: Leishmania donovani
# Assay: Leishmania intramacrophage assay
# Format: functional, organism-based
# Set-up: scale not given: in the data most compounds retested in dose-response had high values
structure (smiles),measurement,setting,value
O=c1cc(-c2ccccc2)nc2n1CCCCC2,Percent Effect,"30.3 µM, […]",-39.42%
COCC(=O)NCc1cc2n(n1)CCCN(CCCC1CCCC1)C2,Percent Effect,"30.3 µM, […]",20.98%
COCC(=O)N1CCC2(CCN(c3cnn(C)c3)C2=O)C1 (centres undefined),Percent Effect,"30.3 µM, […]",13.44%
O=C([C@@H]1C[C@@H]2CCN(C3CCOCC3)C[C@@H]2O1)N1CCOCC1,Percent Effect,"30.3 µM, […]",9.764%
Cc1nn(C)cc1CN(C)C(=O)c1cnccn1,Percent Effect,"30.3 µM, […]",-25.04%
CCC(=O)NCCNC(=O)c1nn(C)c(C)c1Cl,Percent Effect,"30.3 µM, […]",-0.8741%
CCN1CCN(C[C@@H]2CN(c3ncc(Cl)cc3Cl)C[C@@H]2CO)CC1,Percent Effect,"30.3 µM, […]",62.72%
CCN1CCN(C[C@@H]2CN(c3ncc(Cl)cc3F)C[C@@H]2CO)CC1,Percent Effect,"30.3 µM, […]",46.16%
CCN1CCN(C[C@@H]2CN(c3ncccc3Cl)C[C@@H]2CO)CC1,Percent Effect,"30.3 µM, […]",25.54%
O=C(NCCc1nccs1)[C@H](c1ccccc1)n1cnnn1,Percent Effect,"30.3 µM, […]",10.58%
CCCNc1cc(-c2c[nH]nc2C2CCN(C(=O)C3CCC3)C2)ccn1 (centres undefined),Percent Effect,"30.3 µM, […]",53.3%
CC(C)OCC(=O)N1CCC(c2ncncc2-c2ccnc(N)c2)C1 (centres undefined),Percent Effect,"30.3 µM, […]",-5.314%
CC(=O)N1CCC(c2n[nH]cc2-c2ccnc(N)c2)C1 (centres undefined),Percent Effect,"30.3 µM, […]",29.98%
CC(C)Nc1cc(-c2c[nH]nc2C2CCN(C(=O)C3CC3)C2)ccn1 (centres undefined),Percent Effect,"30.3 µM, […]",49.22%
Nc1cc(-c2c[nH]nc2C2CCCCN2C(=O)C2CCCC2)ccn1 (centres undefined),Percent Effect,"30.3 µM, […]",12.99%
CN1CCC(c2n[nH]cc2-c2ccnc(N)c2)C1 (centres undefined),Percent Effect,"30.3 µM, […]",52.81%
Nc1cc(-c2c[nH]nc2C2CCN(C(=O)C3CCCC3)C2)ccn1 (centres undefined),Percent Effect,"30.3 µM, […]",42.83%
CC(C)Nc1cc(-c2c[nH]nc2C2CCN(C(=O)C3CCC3)C2)ccn1 (centres undefined),Percent Effect,"30.3 µM, […]",63.06%
Cc1c[nH]nc1C1CCN(C(=O)C2CCOCC2)C1 (centres undefined),Percent Effect,"30.3 µM, […]",-3.336%
CC(C)CNc1cc(-c2c[nH]nc2C2CCN(C(=O)C3CC3)C2)ccn1 (centres undefined),Percent Effect,"30.3 µM, […]",60.8%
CC(C)N1CCC(c2n[nH]cc2-c2ccnc(N)c2)C1 (centres undefined),Percent Effect,"30.3 µM, […]",28.17%
Cc1c[nH]nc1C1CCN(C(=O)C2CCCC2)C1 (centres undefined),Percent Effect,"30.3 µM, […]",-28.74%
COCCNC(=O)[C@H]1CN(Cc2cccs2)C[C@H]2OCC[C@@H]12.O=C(O)C(F)(F)F,Percent Effect,"30.3 µM, […]",-23.24%
Cn1cc(-c2cc(C(F)(F)F)nn2CCC#N)cn1,Percent Effect,"30.3 µM, […]",-0.6212%
CCCn1nccc1-c1nccnc1CC1CCN(C(C)=O)CC1,Percent Effect,"30.3 µM, […]",-24.99%
NCCn1nc(C2CCN(C(=O)CC3CCCCC3)C2)c2nccnc21 (centres undefined),Percent Effect,"30 µM, 30.03 µM",-5.021%
Nc1ccc(C(=O)N2C[C@@H]3CC[C@H](C2)N(Cc2ccccc2)C3)cn1,Percent Effect,"30.3 µM, […]",19.02%
COC1COC2(CCN(CC3CC3)CC2)C1.O=C(O)C(F)(F)F (centres undefined),Percent Effect,"30.3 µM, […]",18.41%
COCCC(=O)N1C[C@@H](c2ccc(F)c(F)c2)[C@@]2(CCCC(=O)N2)C1,Percent Effect,"30.3 µM, […]",28.03%
COC(=O)N1CCCC(C(=O)NCCc2c[nH]c3cc(C)ccc23)C1 (centres undefined),Percent Effect,"30.3 µM, […]",6.757%
Cc1ccc(C2CSCCN2C(=O)c2ccc(C(N)=O)cc2)o1 (centres undefined),Percent Effect,"30 µM, 30.03 µM",7.343%
Cc1nccnc1N1C[C@H](NC(=O)CNS(C)(=O)=O)[C@@H](C2CC2)C1,Percent Effect,"30.3 µM, […]",8.886%
Cn1nc(C(=O)N2CCOCC2)c2c1CN(CC1CCC1)C2,Percent Effect,"30.3 µM, […]",23.43%
Cn1nc(C(=O)N2CCCC2)c2c1CN(CC1CCOCC1)C2,Percent Effect,"30.3 µM, […]",-0.9877%
Cn1nc(C(=O)N2CCOCC2)c2c1CN(CC1CC1)C2.O=C(O)C(F)(F)F.O=C(O)C(F)(F)F,Percent Effect,"30.3 µM, […]",55.32%
CC(C)(C)C(=O)NCCC(=O)NC(C)(C)c1ccc2c(c1)OCO2,Percent Effect,"30.3 µM, […]",2.237%
c1cncc(OCc2noc3c2CN(Cc2ccoc2)CC3)c1,Percent Effect,"30 µM, 30.03 µM",10.86%
Cc1cnc(N2CCc3onc(COc4cccnc4)c3C2)nc1,Percent Effect,"30.3 µM, […]",77.52%
O=C(N1CCCC1)N1CCc2onc(COc3cccnc3)c2C1.O=C(O)C(F)(F)F,Percent Effect,"30.3 µM, […]",0.9186%
CNS(=O)(=O)Cc1ccc(CNC(=O)c2cccc(C)n2)cc1,Percent Effect,"30 µM, 30.03 µM",36.89%
Cc1cc2c(cc1NC(=O)NC(C)(C)C)OCO2,Percent Effect,"30.3 µM, […]",-22.07%
Cc1nnc(CN(CCc2ccccc2)C2CCN(C)CC2)s1,Percent Effect,"30.3 µM, […]",1.604%
NCCn1nc(C2CCN(Cc3ccccc3)C2)c2nccnc21 (centres undefined),Percent Effect,"30.3 µM, […]",5.976%
NCCn1nc(C2CCN(Cc3ccccc3Cl)C2)c2nccnc21 (centres undefined),Percent Effect,"30.3 µM, […]",9.93%
NCCn1nc(C2CCN(Cc3ccc(Cl)c(Cl)c3)C2)c2nccnc21 (centres undefined),Percent Effect,"30 µM, 30.03 µM",52.46%
Clc1cccc2c3c([nH]c12)CCN(Cc1cc2n(n1)CCNC2)C3,Percent Effect,"30.3 µM, […]",28.65%
Clc1cccc2c3c([nH]c12)CCN(Cc1cc2n(n1)CCCNC2)C3,Percent Effect,"30.3 µM, […]",94.36%
c1ccc2c3c([nH]c2c1)CN(Cc1cc2n(n1)CCNC2)CC3,Percent Effect,"30.3 µM, […]",19.37%
COc1ccc(C(C)N(C)Cc2c(C(C)C)[nH]c3ncccc23)cc1 (centres undefined),Percent Effect,"30.3 µM, […]",-22.28%
CCN1CCCC1CN(CCN(C)C)S(=O)(=O)c1ccccc1C#N (centres undefined),Percent Effect,"30.3 µM, […]",13.5%
COCc1nc(C(=O)OCC2CCN(c3ccccc3)C2)cs1 (centres undefined),Percent Effect,"30.3 µM, […]",-78.1%
O=C(OCC1CCN(c2ccccc2)C1)c1cscn1 (centres undefined),Percent Effect,"30.3 µM, […]",51.5%
O=C(OCC1CCCN(C(=O)c2ccccc2)C1)c1cscn1 (centres undefined),Percent Effect,"30.3 µM, […]",-48.09%
COc1cc(C(=O)N(Cc2ccc(F)cc2)C2CC2)cc2c1OCCO2,Percent Effect,"30 µM, 30.03 µM",14.84%
CCCNC(=O)N1CCc2ccc(S(=O)(=O)N3CCOCC3)cc2C1,Percent Effect,"30.3 µM, […]",11.75%
CC1=C(CCN2CCCC(O)C2)C(C)(C)CCC1 (centres undefined),Percent Effect,"30.3 µM, […]",25.33%
CC1=C(CCN2CC[C@@H](N3CCC(O)CC3)[C@H](O)C2)C(C)(C)CCC1,Percent Effect,"30.3 µM, […]",56.28%
CC1=C(CCN2C[C@H](O)[C@@H](N3CCOCC3)C2)C(C)(C)CCC1,Percent Effect,"30.3 µM, […]",-12.68%
Cc1ccc(N(Cc2ccco2)C(=O)CC2=NN(C)C(=O)C2)cc1,Percent Effect,"30.3 µM, […]",6.943%
CC(=O)NCc1nc(CCOc2ccc(Cl)cc2)no1,Percent Effect,"30.3 µM, […]",7.139%
CCN1CCCC(O)(c2nc(C)c(CCOc3ccc(F)cc3)s2)CC1 (centres undefined),Percent Effect,"30.3 µM, […]",11.02%
CCCN1CCCC(O)(c2nc(C)c(COc3ccccc3)s2)CC1 (centres undefined),Percent Effect,"30.3 µM, […]",-5.482%
Cc1nc(C2(O)CCCNCC2)sc1CCOc1ccc(Cl)cc1.Cl (centres undefined),Percent Effect,"30 µM, 30.03 µM",92.94%
Cc1nc(C2(O)CCCNCC2)sc1CCOc1ccccc1.Cl (centres undefined),Percent Effect,"30.3 µM, […]",4.476%
COc1ccc(OCCc2sc(C3(O)CCCNCC3)nc2C)cc1.Cl (centres undefined),Percent Effect,"30 µM, 30.03 µM",10.27%
COc1ccc(OCc2sc(C3(O)CCCNCC3)nc2C)cc1.Cl (centres undefined),Percent Effect,"30 µM, 30.03 µM",9.769%
CC(C)(C)c1ncc(C(=O)NCCNS(C)(=O)=O)s1,Percent Effect,30 µM,20.12%
CCOc1ccccc1C(CC(=O)Nc1ccc(C)cn1)NC(C)=O (centres undefined),Percent Effect,"30 µM, 30.03 µM",34.79%
COc1ccc2c(ccn2CCC(=O)Nc2n[nH]c(CC(C)C)n2)c1,Percent Effect,"30.3 µM, […]",-2.003%
COc1cccc(CCC(=O)N2CCCC(n3cc(C)cn3)C2)c1 (centres undefined),Percent Effect,"30 µM, 30.03 µM",9.343%
Cc1cc(C(=O)N2CCCC2c2noc(C)n2)[nH]n1 (centres undefined),Percent Effect,"30.3 µM, […]",-9.431%
Cc1nc(C)c(C(=O)N2CCC(O)(Cn3ccc4ccncc43)CC2)s1,Percent Effect,"30.3 µM, […]",-5.567%
O=C(Nc1cccc(CN2CCOC2=O)c1)N1CCCC1,Percent Effect,"30.3 µM, […]",-5.143%
Cc1noc(C)c1C(=O)N(C)Cc1nc(-c2ccccn2)no1,Percent Effect,"30 µM, 30.03 µM",21.79%
Cc1noc(C(C)C)c1C(=O)NCCN1CCCCCC1=O,Percent Effect,"30 µM, 30.03 µM",20.26%
O=C1CCC(C(=O)NCCOc2cccc(Cl)c2Cl)CN1 (centres undefined),Percent Effect,"30.3 µM, […]",18.68%
CN(C)[C@H]1CCCCN(C(=O)c2cccc(N3CCS(=O)(=O)CC3)c2)C1,Percent Effect,"30.3 µM, […]",-11.54%
CN(C)C1CCCN(C(=O)c2cccc(-c3ncc[nH]3)c2)CC1 (centres undefined),Percent Effect,"30.3 µM, […]",21.12%
CN(C)[C@H]1CCCCN(C(=O)c2cccc(-c3cccc(F)c3)c2)C1,Percent Effect,"30.3 µM, […]",60.02%
Cc1ncc(CNC(CCO)C2CCCCC2)s1 (centres undefined),Percent Effect,"30.3 µM, […]",-3.67%
Cc1nc(CN2C(=O)C[C@@H]3[C@@H]2CCN3S(C)(=O)=O)cs1,Percent Effect,"30.3 µM, […]",-12.74%
Cc1nnc([C@@H]2C[C@H]3CN(C(=O)C4CC4)C[C@H]3O2)[nH]1,Percent Effect,"30.3 µM, […]",15.1%
Cc1cccc(C(C(=O)NC(C)(C)CN2CCCC2)N(C)C)c1 (centres undefined),Percent Effect,"30.3 µM, […]",64.22%
Cc1ccc(C(C(=O)NC(C)(C)CN2CCCC2)N(C)C)cc1 (centres undefined),Percent Effect,"30.3 µM, […]",-34.55%
Cc1cccc(C(C(=O)NC(C)(C)CN2CCOCC2)N(C)C)c1 (centres undefined),Percent Effect,"30.3 µM, […]",-45.9%
CCN(Cc1ccc2c(c1)OCO2)C(=O)NC(C)Cn1cccn1 (centres undefined),Percent Effect,"30 µM, 30.03 µM",-8.819%
O=C1CCC(c2ccccc2)=NN1CN1CCCCCC1,Percent Effect,"30.3 µM, […]",54.14%
O=C1CCC(c2ccc(Cl)cc2)=NN1CN1CCCCCC1,Percent Effect,"30.3 µM, […]",-2.466%
O=C1CCC(c2ccc(Cl)cc2)=NN1CN1CCSCC1,Percent Effect,"30.3 µM, […]",35.07%
Cc1cc2ccccc2n1CCC(=O)NCCCc1nnc(N)s1,Percent Effect,"30.3 µM, […]",18.88%
Cc1cc(C(F)F)nn1C(C)C(=O)NCc1ncc[nH]1 (centres undefined),Percent Effect,"30.3 µM, […]",43.47%
CCn1nc(C)c(CN2CCCC(c3ccc(C(=O)O)cc3)C2)c1C (centres undefined),Percent Effect,"30.3 µM, […]",17.25%
CCn1nc(C)c(CN2CCC(c3ccc(C(=O)O)cc3)C2)c1C (centres undefined),Percent Effect,"30.3 µM, […]",54.96%
Cc1nn(C)c(C)c1CN1CCCC(c2ccc(C(=O)O)cc2)C1 (centres undefined),Percent Effect,"30.3 µM, […]",20.41%
CCS(=O)(=O)CCN(C)Cc1cc(C)ccc1OC,Percent Effect,"30.3 µM, […]",6.115%
CC(=O)NCC(=O)N1CCN(CCN(C)C)c2ncccc2C1.O=C(O)C(F)(F)F.O=C(O)C(F)(F)F,Percent Effect,"30.3 µM, […]",27.08%
COCC(=O)NC[C@@]1(COc2cccnc2)C[C@@H](O)[C@@H](O)C1.Cl,Percent Effect,"30.3 µM, […]",-3.857%
COC(=O)c1cccc(S(=O)(=O)NC(=O)COC2CCCC2)c1,Percent Effect,30 µM,-0.3864%
c1cncc(-c2ccnn2CN2CCOCC2)c1,Percent Effect,"30.3 µM, […]",-9.601%
Clc1ccc(CN2CCN(Cn3nccc3-c3cccnc3)CC2)s1,Percent Effect,"30.3 µM, […]",56.59%
c1cnc(N2CCN(Cn3nccc3-c3cccnc3)CC2)nc1,Percent Effect,"30.3 µM, […]",61.02%
c1cncc(-c2ccnn2CN2CCC3(CC2)OCCO3)c1,Percent Effect,"30.3 µM, […]",24.88%
CC(C)(C)C(=O)N1CCN(Cn2nccc2-c2cccnc2)CC1,Percent Effect,"30.3 µM, […]",7.096%
CC(C)(C)CCN1CCN(Cn2nccc2-c2cccnc2)CC1,Percent Effect,"30.3 µM, […]",14.91%
